± gives the standard deviation of the averaged measurements. Whole data set: some 33,000 sequences, median “E-score (rank enrichment, -0.5 to 0.5)” near -0.0068, cut for the highest 2% near 0.24. The full list was thinned out, with the highest values kept by preference.
tested on: muMax20 (Max(13-93) K31hArg/K57hArg, M65Nle); experiment: PBM 8-mer E-score (E-score (rank enrichment, -0.5 to 0.5)); higher = stronger preferential binding
Procedure: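 Protein binding microarray (universal PBM chip covering all 10-mers in fixed probe flanks) with chemically synthesized human Max(13-93) bHLH-LZ analogs (not full-length Max) bearing noncanonical residues (hArg, Tha, Aib, Nle at 65) and aromatic Cys staples. Read-out per 8-mer (and its reverse complement): E-score (rank-based enrichment, -0.5 to 0.5) and Z-score of median probe intensity.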

Sequence | PBM 8-mer E-score
ACCATACA | 0.144 ± 0.051
CGATATAA | 0.267 ± 0.016
CGCCATTA | -0.0752 ± 0.029
GGAAGTAA | 0.207 ± 0.022
CCCATTAA | -0.0202 ± 0.017
CTAGTAAC | 0.196 ± 0.0053
GAATATAC | 0.157 ± 0.014
GGTTTCAA | 0.0825 ± 0.073
ATCAATGA | 0.164 ± 0.044
AGGCCGTC | -0.184 ± 0.049
GATAAATA | 0.149 ± 0.036
ACAACCAT | 0.29 ± 0.03
GTCTATAA | 0.181 ± 0.04
GAATAACA | 0.175 ± 0.11
AATTCTTA | 0.0618 ± 0.12
GAGCATGC | 0.217 ± 0.12
ATAAAAAC | 0.109 ± 0.079
ACAATCAT | 0.273 ± 0.042
GCACGTGA | 0.392 ± 0.1
AGCACCTG | -0.0212 ± 0.043
CGGATGCC | -0.075 ± 0.079
AACACGTC | 0.091 ± 0.002
ACGATTAA | 0.0506 ± 0.14
AGCTTTAT | -0.0838 ± 0.085
ACATGCAA | 0.16 ± 0.046

Sequence | PBM 8-mer E-score
GTTCACAA | -0.0567 ± 0.038
AAAACCCC | 0.126 ± 0.077
CCAGTCCA | -0.0788 ± 0.061
ACCCAATA | 0.132 ± 0.054
AACATATA | 0.286 ± 0.079
CACGTATC | 0.158 ± 0.0092
TCGAGGAA | -0.0274 ± 0.069
CAACTTGG | -0.0581 ± 0.1
GCCTTGTA | 0.029 ± 0.077
CAATAATG | 0.117 ± 0.023
GCGACACA | -0.067 ± 0.12
AAAAACAC | 0.283 ± 0.042
ACATGTAC | 0.286 ± 0.021
CACCCGGG | -0.361 ± 0.014
CAGCAGGG | -0.114 ± 0.086
CATGGTCA | 0.304 ± 0.047
CAAGCGCA | 0.284 ± 0.019
ACATATGC | 0.105 ± 0.011
CACATATC | 0.149 ± 0.067
CTTATGGA | -0.0576 ± 0.026
ATACTTTC | 0.127 ± 0.013
ATGTAAAA | 0.221 ± 0.049
ACAACCAG | 0.062 ± 0.026
ATCATAAT | 0.288 ± 0.047
GGAGAACC | -0.142 ± 0.092

Sequence | PBM 8-mer E-score
GTCCAGGA | -0.157 ± 0.032
CCCATGGC | -0.167 ± 0.041
ACGTGTCC | 0.166 ± 0.052
CCATAACA | 0.141 ± 0.035
TAGTATGA | 0.247 ± 0.067
CTTAAATA | 0.0909 ± 0.014
CATGTGTA | 0.332 ± 0.054
ATTGCAAA | 0.0872 ± 0.083
GCATAAGA | 0.107 ± 0.021
ATGGGCGG | 0.009 ± 0.039
GATTGTAA | 0.0589 ± 0.011
GACCACGC | 0.121 ± 0.055
AATCGGAT | -0.181 ± 0.015
TATTAACA | 0.128 ± 0.13
ACACGTCT | 0.0471 ± 0.065
TACGTGGA | 0.0197 ± 0.044
GCCTCGAC | -0.225 ± 0.022
ATAGCAAC | 0.0478 ± 0.052
ATTAAGCA | 0.105 ± 0.11
TCGTGTAA | 0.13 ± 0.07
ACCATGCA | 0.28 ± 0.096
AACGTGAT | 0.272 ± 0.01
ATTAATTG | 0.136 ± 0.075
ACATATTA | 0.241 ± 0.011
GTACGATA | 0.163 ± 0.033

Sequence | PBM 8-mer E-score
AAGGCCGT | 0.278 ± 0.095
GAAGACGA | -0.0988 ± 0.065
TAACTTGA | 0.033 ± 0.066
CACCTAGC | 0.0921 ± 0.017
AATTGTAA | 0.196 ± 0.011
GGAAAAAA | 0.136 ± 0.12
GAGATACA | -0.0288 ± 0.04
ACACAAAG | 0.23 ± 0.078
ACGTGAAT | 0.235 ± 0.083
AATTATTG | 0.191 ± 0.012
ACTAATAT | 0.199 ± 0.0057
ATAGATGA | 0.0906 ± 0.033
CGCAAGTC | -0.182 ± 0.004
AAAATGGA | 0.298 ± 0.036
CCAATCCG | -0.198 ± 0.078
ATACTAAA | 0.242 ± 0.038
GATATTAA | 0.134 ± 0.028
AAAACTTT | 0.133 ± 0.058
GAACCGAA | 0.0388 ± 0.025
AAAAACGA | 0.297 ± 0.0076
CGTGCACA | 0.098 ± 0.028
GACGTGTA | 0.0986 ± 0.0068
AAAATTTT | 0.305 ± 0.019
CTATTTAA | 0.0343 ± 0.057
CATTATAA | 0.0818 ± 0.00099

Sequence | PBM 8-mer E-score
ATCTCTCC | -0.0165 ± 0.16
AAATGTGC | 0.121 ± 0.067
CAGTGCAC | -0.103 ± 0.061
TGCTGGAA | -0.0216 ± 0.063
ATACGTAA | 0.112 ± 0.077
AGTGTGAA | 0.254 ± 0.011
AAGTAACA | 0.152 ± 0.018
TTATTAAA | 0.142 ± 0.044
ATTCACAG | -0.0684 ± 0.13
AACTCCAG | -0.117 ± 0.049
ATACTTTA | 0.279 ± 0.0074
GAGGAGCC | -0.1 ± 0.084
ATAAGGAA | 0.0142 ± 0.076
GGATAATA | 0.0335 ± 0.0051
GTGCATCA | 0.145 ± 0.039
CCCCGAAA | -0.0496 ± 0.15
ATATATGC | 0.0936 ± 0.17
GGTATCTA | -0.022 ± 0.064
ATTTTATA | 0.231 ± 0.038
ATATAAAA | 0.317 ± 0.064
GCCAAGAA | 0.106 ± 0.011
TATATATA | 0.228 ± 0.091
AGCCGGTC | -0.295 ± 0.086
ATAACTAA | 0.245 ± 0.0085
GCATCATA | 0.274 ± 0.019

Sequence | PBM 8-mer E-score
CCTAATTA | 0.0515 ± 0.15
TCATACGA | 0.2 ± 0.064
CGAACCTC | 0.00719 ± 0.0044
CACGGGAG | 0.00455 ± 0.05
GACATACA | 0.167 ± 0.11
GCCCCTGA | -0.179 ± 0.034
CAGGCTTC | -0.0969 ± 0.0043
AAAAAGAC | 0.0949 ± 0.026
ATATTAAC | 0.196 ± 0.0065
AATACTAA | 0.158 ± 0.052
ATATATTA | 0.225 ± 0.056
ATGCATCG | 0.0165 ± 0.083
ACCAATCT | -0.0171 ± 0.067
ATATAAAT | 0.308 ± 0.0047
TAATGTAA | 0.252 ± 0.024
AAAAGCTA | 0.123 ± 0.0035
CAAGTGTA | 0.244 ± 0.042
GGCAGAAA | 0.135 ± 0.072
AAACTTGC | 0.203 ± 0.058
CTATGTGC | 0.175 ± 0.034
CCCGCACG | -0.0959 ± 0.058
ATTAATCG | 0.0839 ± 0.061
ATAGTTAC | 0.181 ± 0.06
AATGTGAA | 0.211 ± 0.056
TGATTTAA | 0.177 ± 0.05

Sequence | PBM 8-mer E-score
GATATTAC | 0.121 ± 0.015
CAACCGAC | 0.0428 ± 0.061
CAAAACTA | 0.132 ± 0.15
CAAGCATA | 0.064995 ± 4.9e-05
ATATGCTC | 0.171 ± 0.015
AATTTGCA | 0.149 ± 0.052
AAACAAAC | 0.154 ± 0.025
ATAATAAG | 0.247 ± 0.051
AGCTCGTG | 0.0196 ± 0.019
CACGAATG | 0.101 ± 0.063
CATTATTA | 0.242 ± 0.051
GGTGCAAA | 0.0271 ± 0.074
CCAACAGA | -0.00227 ± 0.052
AGCGATTC | -0.0904 ± 0.024
CCTAAGAC | 0.0353 ± 0.033
ATACCCGC | 0.07 ± 0.0011
ATAGAGCC | -0.106 ± 0.093
ACTGAGGA | -0.126 ± 0.025
TATATACA | 0.178 ± 0.03
CGCAGTTC | -0.116 ± 0.012
GAAGCTTA | 0.129 ± 0.018
GGGGCGAC | -0.0761 ± 0.044
ATGGTCGG | 0.12 ± 0.014
CAGTCCGG | -0.297 ± 0.023
AAAAGGGT | 0.017 ± 0.098

Sequence | PBM 8-mer E-score
CTTTGATC | -0.09609 ± 0.0009
ATGCATTA | 0.28 ± 0.079
CAGAGCCA | -0.17 ± 0.01
GATGCTGC | -0.0878 ± 0.08
ATACAAAG | 0.136 ± 0.09
CGTTATAA | 0.133 ± 0.02
ATAGAAGC | 0.041 ± 0.086
GTTTTATA | 0.261 ± 0.059
AAAAAGCT | 0.272 ± 0.099
ATCAGAGG | -0.121 ± 0.076
AGTGTGAT | 0.125 ± 0.043
GCACGTAC | -0.051 ± 0.064
CGCGCTAA | -0.0154 ± 0.16
ACAACATA | 0.0952 ± 0.11
CACACGTG | 0.426 ± 0.074
AGTTATAA | 0.181 ± 0.096
CAGCCGTA | -0.128 ± 0.029
TACATATA | 0.238 ± 0.022
CATAATCA | 0.08 ± 0.021
CATAAGAG | 0.0912 ± 0.02
ACGTTTGC | 0.0313 ± 0.0058
GTTAAATA | 0.283 ± 0.032
GAAGCCGC | -0.115 ± 0.058
AAAGTGTA | 0.12 ± 0.1
CTAACACA | 0.127 ± 0.02

Sequence | PBM 8-mer E-score
ATCCTGTC | -0.0955 ± 0.045
ATTACTAG | -0.00293 ± 0.05
CGACGGTC | -0.172 ± 0.15
ACATATTG | 0.11 ± 0.12
GAAAGGCC | -0.109 ± 0.036
ATAGAAAT | 0.15 ± 0.089
AAGATATC | 0.155 ± 0.027
ACTATTAT | 0.204 ± 0.056
CGGTAACA | -0.0167 ± 0.022
ATAGTAAT | 0.158 ± 0.027
GTGGTAAC | 0.102 ± 0.049
ATAATTAA | 0.175 ± 0.05
AACACATG | 0.317 ± 0.053
AATTAAAC | 0.268 ± 0.072
CCGTGGTA | -0.0136 ± 0.0022
ATTAAAAG | 0.119 ± 0.073
AGTACTAC | 0.28 ± 0.035
CATTAGTA | 0.0251 ± 0.027
AGCGTGAT | 0.25 ± 0.013
